Results on 1 compound are retold here after PubChem BioAssay AID1902 (Broad Institute, 2009).

Screen size: about 3,200 compounds; about 2,900 (91%) were called active.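 The calls were made as follows: active = EC50 no more than a set limit of log units above the highest dose; inactive = the rest.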 So high a share suggests a set chosen from earlier hits. This is one part of the list. Measured potencies and affinities stand elsewhere.

This assay in a line: S. pyogenes SKKanGAS kanamycin growth inhibitors – SKKanGAS strain, luminescence, dose confirmation, streptokinase promoter inhibitor project, dose response (AID 1902).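 Also: lower survival reflects blocked streptokinase promoter driving kanamycin resistance gene; 0% = DMSO median and -100% = tetracycline positive control median.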 To be noted: kanamycin survival, BacTiterGlo, 6 h; at 15 µM (top of the series).
Regarding `N#C/C(=C\c1ccc(/C=C(/C#N)c2nn(CCO)c(N)c2C#N)cc1)c1nn(CCO)c(N)c1C#N`, the activity change, negative = inhibition is -60.6% (active).
